Records with an inconclusive call do not appear. Entries that show only a call come without a potency. Unmarked numbers belong to inactive results. Activity calls are given as the source filed them. The call rests on the fitted dose curve; in most records, active means well fitted cell-killing curve with a large enough effect in the repeat runs (not every such curve was filed as active); inconclusive means weak or mixed curves, or effect the other way; inactive means no such curve, though single readings can be large or run the other way.

For 40 compounds, Potency and activity change, negative = cytotoxicity results are on record in PubChem BioAssay (Tox21).

A short description of this test: qHTS assay to identify small molecule antagonists of the farnesoid-X-receptor (FXR) signaling pathway - cell viability counter screen (AID 743221). Further: nearly all actives have a fitted effect of over 50% in size. The conditions noted are these: FXR-bla HEK293T viability, CellTiter-Glo luminescence, 16 h; series mostly up to 62.6 µM. From the text: National Center for Advancing Translational Sciences [NCATS]
NIH Chemical Genomics Center [NCGC]
U.S. Environmental Protection Agency [EPA]
National Institutes of Environmental Health Sciences [NIEHS]
National Toxicology Program [NTP]
U.S. Food and Drug Administration [FDA]
The farnesoid-X-receptor (FXR), a nuclear hormone receptor, is highly expressed in liver, intestine, kidney and adrenal cortex. Natural ligands of FXR are the bile acids (Cholic acid, Chenodeoxy cholic acid etc). FXR is an important regulator of diverse metabolic pathways, including the bile acid homeostasis, lipid and glucose metabolisms. FXR regulates the expression of target genes by binding either as a monomer or as a heterodimer with the retinoid X receptor (RXR). Numerous studies have reported that FXR exerts protective function during cholestasis, diabetes, liver regeneration, and cancer. To identify compounds that inhibit FXR signaling, GeneBLAzer FXR-UAS-bla HEK 293T cell line (Invitrogen, Carlsbad, CA) containing a beta-lactamase reporter gene under the control of a UAS response element was used to screen the Tox21 10K compound library. The cytotoxicity of the Tox21 compound library against the FXR-bla cell line was tested in parallel by measuring the cell viability using CellTiter-Glo assay in the same wells.
Tox21 Assay Protocol Summary:
FXR-bla cells were dispensed at 5000 cells/5uL/well in 1536-well black wall/clear bottom plates using a Multidrop Combi (Thermo Fisher Scientific, Waltham, MA) dispenser. After the assay plates were incubated at 37 C and 5% CO2 for 5 h, 23 nL of compounds dissolved in DMSO, positive controls or DMSO only was transferred to the assay plate by a Pintool station (Kalypsys, San Diego, CA), followed by addition of 1 uL Chenodeoxycholic acid (50 uM, final concentration in the wells). The assay plates were incubated at 37C for 16 h. After 1 uL of LiveBLAzerTM B/G FRET substrate was added using a Bioraptr Flying Reagent Dispenser (FRD) workstation (Beckman Coulter, Indianapolis, IN), the plates were incubated at room temperature for 2 h, and fluorescence intensity was measured by an Envision plate reader (PerkinElmer, Shelton, CT). For cell viability readout that measures cytotoxicity, 4uL/well of CellTiter-Glo reagent was added into the assay plates using a Bioraptr FRD. After 30 min incubation at room temperature, the luminescence intensity in the plates was measured using a ViewLux plate reader (PerkinElmer).
For orientation: Quantitative high-throughput screening tests each substance at several concentrations.
Take `NCCN1CCNC1=O`: the Potency entry was “inactive”. The same measure, in the same setting: to `CCCCCCCCCCCCCCCCCC(=O)OCCCCCCCCCCCCCC(C)C` belongs “inactive”; to `c1cc(CN2CCCCC2)cc(OCCCNc2nc3ccccc3s2)c1`, “inactive”. `CC(C)CCCCCCN`: the Potency entry was “inactive”.

As to `CCN1CCCC1CNC(=O)c1cc(S(N)(=O)=O)ccc1OC` (stereo not given), the Potency result was “inactive”. The same measure, in the same setting: to `CCCCCCCCCCCCI` belongs “inactive”; to `CCCCCCC(CCCCCCCCCCC(=O)OCC(COC(C)=O)OC(C)=O)OC(C)=O` (stereo not given), “inactive”.

With `CCCC(C)C(=O)O` (stereo not given), the Potency result was “inactive”. Regarding `COC[C@H](c1ccc(C(F)(F)F)cc1)N1CCN(C2(C)CCN(C(=O)c3c(C)ncnc3C)CC2)C[C@H]1C`, the Potency entry was “inactive”. With `COc1ccc2cc(C=O)ccc2c1`, the Potency result was “inactive”. With `CC(C)c1cccc(C(C)C)c1N`, the Potency result is “inactive”. With `O=C(O)/C=C/c1ccc(/C=C/C(=O)O)cc1`, the Potency entry is “inactive”. Same read-out and setting: to `CCCOCC(C)OCC(C)O` (stereo not given) belongs “inactive”. `CC12CCC(CC1=O)C2(C)C` (stereo not given): the Potency entry is “inactive”. Regarding `Cc1c(F)cc2c(=O)c(C(=O)O)cn3c2c1CCC3C` (stereo not given), the Potency result was “inactive”. Consider `CCCc1ccc(N)cc1`, for which the Potency entry was “inactive”. As for `CC(C)c1ccc2oc3nc(N)c(C(=O)O)cc3c(=O)c2c1`, the Potency result was “inactive”. Turning to `CC1=CCC2C(C1)C2(C)C` (stereo not given), the Potency entry was “inactive”.

For the compound `CCCC(=O)O[C@]1(C(=O)CCl)[C@@H](C)C[C@H]2[C@@H]3CCC4=CC(=O)C=C[C@]4(C)[C@@]3(F)C(=O)C[C@@]21C`, the Potency result is “inactive”.

With `NCCNC(=O)c1ccc(Cl)cn1`, the Potency entry is “inactive”. Still for that read-out and setting: to `Oc1ccc2c(c1)OC[C@@H](N1CCC(O)(c3ccc(F)cc3)CC1)[C@H]2O` belongs “inactive”. On the same count and under the same terms, to `Cc1ncc(CSSCc2cnc(C)c(O)c2CO)c(CO)c1O` belongs “inactive”; to `O=C(O)c1ccccc1-c1ccc(C(F)(F)F)cc1`, “inactive”. For the compound `Nc1nc(F)nc2c1ncn2[C@@H]1O[C@H](CO)[C@@H](O)[C@@H]1O`, the Potency result was “inactive”.

With `COC(=O)[C@H]1[C@H]2C[C@@H]3c4[nH]c5cc(OC)ccc5c4CCN3C[C@H]2C[C@@H](OC(=O)COc2ccc(OC)cc2)[C@@H]1OC`, the Potency entry was “inactive”. Consider `NC(=S)Nc1cccc2ccccc12`, for which the activity change, negative = cytotoxicity is 8.25% [at 5.95 µM]. Consider `NC(=O)c1ncn([C@@H]2O[C@H](CO)[C@@H](O)[C@H]2O)c1N`, for which the Potency result is “inactive”. The same measure, in the same setting: to `CO[Si](OC)(OC)OC` belongs “inactive”; to `NC(N)=NS(=O)(=O)c1ccc(N)cc1`, “inactive”. The same measure, in the same setting: as for `CC(C)COC(=O)C(C)C`, the entry is “inactive”; as for `CCOC(=O)Cn1c(=O)sc2cccc(Cl)c21`, “inactive”. Take `COCc1ccc(COC)cc1`: the Potency result was “inactive”. As for `CC(C)COC(=O)c1ccccc1O`, the Potency result is “inactive”. With `CCC(=O)Nc1cccc(N)c1`, the Potency result is “inactive”. For the compound `C[N+](C)(C)CC[N+]1(C)Cc2c(Cl)c(Cl)c(Cl)c(Cl)c2C1`, the Potency result was “inactive”. On the same count and under the same terms, to `Cc1onc(-c2ccccc2)c1-c1ccc(S(N)(=O)=O)cc1` belongs “inactive”; to `Cc1nc(-c2ccc(OCC(C)C)c(C#N)c2)sc1C(=O)O`, “inactive”; to `Cn1cnc2c(=O)[nH]c(N)nc21`, “inactive”. Turning to `CC/C=C\C#N`, the Potency entry was “inactive”.

As to `C=C(C)[C@H]1CC=C(C)CC1`, the Potency result was “inactive”.
